Measured values: PubChem BioAssay (NCATS)
Several values for one entry are separate records, joined by “and”; a condition that tells them apart may be missing. Equal values may be shown once. Records with an inconclusive call do not appear. Activity calls are given as the source filed them. Calls follow the shape of the dose curve; as a rule, active = well fitted curve in the direction sought with a large enough effect; inconclusive = small, poorly fitted or top-dose-only effect, or another doubt; inactive = no such curve, though single readings can be large; an effect the other way counts as inactive or inconclusive.

Assays:
CRL-7250 = normal cell line; experiment: Cytotoxic Profiling of Annotated Libraries Using Quantitative High-Throughput Screening (AID 1296008); conditions: Five cell lines viability, CellTiter-Glo ATP luminescence, 48-72 h; max response: stronger effect = lower value; also: nearly all actives have a fitted effect of over 60% in size
Outline: (§1)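 Cells exposed to compounds for 48 or 72 hr at 37 degrees Celsius. Viability read as ATP-coupled luminescence with CellTiter-Glo after 10 min at room temperature.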

HEK293 = experiment: as above; conditions: Five cell lines viability, CellTiter-Glo ATP luminescence, 48-72 h; max response: stronger effect = lower value
Outline: as §1

HaCat [1] = experiment: as above; conditions: Five cell lines viability, CellTiter-Glo ATP luminescence, 48-72 h; max response: stronger effect = lower value
Outline: as §1

KB-3-1 = experiment: as above; conditions: Five cell lines viability, CellTiter-Glo ATP luminescence, 48-72 h; max response: stronger effect = lower value
Outline: as §1

NIH3T3 [2] = experiment: as above; conditions: Five cell lines viability, CellTiter-Glo ATP luminescence, 48-72 h; max response: stronger effect = lower value
Outline: as §1

HACAT [3] = experiment: qHTS assay to identify novel small-molecules to repurpose for Merkel cell carcinoma treatment (AID 1296009); conditions: MCC and control cell lines, CellTiter-Glo viability, 72 h; at 44.8 µM (top of the series) unless noted; also: nearly all actives have a fitted effect of over 60% in size; also: potency is read from the fitted curve at half-maximal effect
Outline: (§2)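 Cells were treated for 72 hr at 37 degree celsius with compounds in 8- or 11-point dose response. Viability was read by CellTiter-Glo luminescence, normalized to no-cell (cytotoxicity) and DMSO controls.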

MCC-13 = experiment: as above; conditions: MCC and control cell lines, CellTiter-Glo viability, 72 h; series mostly up to 46 µM
Outline: as §2

MCC-26 = experiment: as above; conditions: MCC and control cell lines, CellTiter-Glo viability, 72 h; series mostly up to 46 µM
Outline: as §2

MKL-1 = experiment: as above; conditions: MCC and control cell lines, CellTiter-Glo viability, 72 h; series mostly up to 46 µM
Outline: as §2

NIH3T3 [4] = experiment: as above; conditions: MCC and control cell lines, CellTiter-Glo viability, 72 h; series mostly up to 44.8 µM
Outline: as §2

UISO = experiment: as above; conditions: MCC and control cell lines, CellTiter-Glo viability, 72 h; series mostly up to 46 µM
Outline: as §2

WaGa = experiment: as above; conditions: MCC and control cell lines, CellTiter-Glo viability, 72 h; series mostly up to 46 µM
Outline: as §2

C33A = experiment: Primary qHTS to identify gynecologic anti-cancer compounds using libraries of approved drugs and bioactive compounds (AID 1345084); conditions: Gynecologic cancer cell panel viability, ATPlite luminescence, 48 h; series mostly up to 57.5 µM; also: nearly all actives have a fitted effect of over 55% in size
Outline: (§3)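 Cytotoxicity screen measuring ATP content by luciferase luminescence. Each compound is applied at five concentrations for 48 h at 37 C with 5% CO2.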

CASKI = experiment: as above; conditions: Gynecologic cancer cell panel viability, ATPlite luminescence, 48 h; series mostly up to 57.5 µM
Outline: as §3

HEK293T = experiment: qHTS assay to identify novel small-molecules to repurpose for Merkel cell carcinoma treatment (AID 1296009); conditions: MCC and control cell lines, CellTiter-Glo viability, 72 h; at 44.8 µM (top of the series) unless noted; also: nearly all actives have a fitted effect of over 60% in size; also: potency is read from the fitted curve at half-maximal effect
Outline: as §2

MKL-2 = experiment: as above; conditions: MCC and control cell lines, CellTiter-Glo viability, 72 h; series mostly up to 46 µM
Outline: as §2

CAOV3 = experiment: Primary qHTS to identify gynecologic anti-cancer compounds using libraries of approved drugs and bioactive compounds (AID 1345084); conditions: Gynecologic cancer cell panel viability, ATPlite luminescence, 48 h; series mostly up to 57.5 µM; also: nearly all actives have a fitted effect of over 55% in size
Outline: as §3
% is scaled to controls: 0 for no effect and ±100 for the full control effect.

O=C(CC12CC3CC(CC(C3)C1)C2)Nc1cccc2nc(NCCNCCO)ccc12
inactive: max response (CRL-7250) -13.8% and 3.99% | max response (HEK293) -37.5% | outcome (HaCat [1]) | max response (KB-3-1) -12.7% | outcome (NIH3T3 [2]) | outcome (HACAT [3]) | Potency (MCC-13) | Potency (MCC-26) | Potency (MKL-1) | Potency (NIH3T3 [4]) | Potency (UISO) | Potency (WaGa) | Potency (C33A) | Potency (CASKI)

CCNC(=O)[C@H]1O[C@@H](n2cnc3c(N)nc(NCCc4ccc(CCC(=O)O)cc4)nc32)[C@H](O)[C@H]1O
inactive: max response (CRL-7250) 4.93% | outcome (HEK293) | max response (HaCat [1]) -10.6% | max response (KB-3-1) -0.875% | outcome (NIH3T3 [2]) | outcome (HEK293T) | Potency (MCC-13) | Potency (MCC-26) | Potency (MKL-1) | Potency (MKL-2) | Potency (NIH3T3 [4]) | Potency (UISO) | Potency (WaGa)

O=C(NCCCCN1CCOCC1)c1cc2ccccc2o1
inactive: max response (CRL-7250) -1.43% | max response (HEK293) -14.9% | outcome (HaCat [1]) | outcome (KB-3-1) | max response (NIH3T3 [2]) 3.06% | outcome (HACAT [3]) | Potency (MCC-13) | Potency (MCC-26) | Potency (MKL-1) | Potency (MKL-2) | Potency (UISO) | Potency (WaGa)

CO[C@H]1C=CO[C@@]2(C)Oc3c(C)c(O)c4c(O)c(c(C=NN5CCN(C)CC5)c(O)c4c3C2=O)NC(=O)C(C)=CC=C[C@H](C)[C@H](O)[C@@H](C)[C@@H](O)[C@@H](C)[C@H](OC(C)=O)[C@H]1C
inactive: max response (CRL-7250) -4.52% | max response (HEK293) 3.97% | outcome (HaCat [1]) | max response (KB-3-1) 0.835% | max response (NIH3T3 [2]) -3.12% | outcome (HACAT [3]) inactive [at 9.27 µM] | activity change, negative = cytotoxicity (MCC-13) -0.156% [at 9.22 µM] | activity change, negative = cytotoxicity (MCC-26) -1.4% [at 9.22 µM] | activity change, negative = cytotoxicity (MKL-1) -4.29% [at 9.22 µM] | activity change, negative = cytotoxicity (MKL-2) -21.3% [at 9.22 µM] | activity change, negative = cytotoxicity (UISO) 4.05% [at 9.22 µM] | activity change, negative = cytotoxicity (WaGa) -1.76% [at 9.22 µM]

N[C@@H](CC(=O)N1CCn2c(nnc2C(F)(F)F)C1)Cc1cc(F)c(F)cc1F
inactive: max response (CRL-7250) -4.16% | max response (HEK293) 1.14% | outcome (HaCat [1]) | max response (KB-3-1) -6.59% | max response (NIH3T3 [2]) -2.27% | outcome (HACAT [3]) | Potency (MCC-13) | Potency (MCC-26) | Potency (MKL-1) | Potency (MKL-2) | Potency (UISO) | Potency (WaGa)

Cc1ccc2c(=O)c3cccc(CC(=O)O)c3oc2c1C
inactive: max response (CRL-7250) -6.92% | outcome (HEK293) | max response (HaCat [1]) -14.4% | outcome (KB-3-1) | outcome (NIH3T3 [2]) | outcome (HEK293T) | Potency (MCC-13) | Potency (MCC-26) | Potency (MKL-1) | Potency (MKL-2) | Potency (NIH3T3 [4]) | Potency (UISO) | Potency (WaGa)

C[C@H](CCC(=O)O)[C@H]1CC[C@H]2[C@H]3[C@@H](CC[C@]12C)[C@@]1(C)CC[C@@H](O)C[C@H]1C[C@@H]3O
inactive: max response (CRL-7250) -2.21% | outcome (HEK293) | outcome (HaCat [1]) | max response (KB-3-1) 0.163% | max response (NIH3T3 [2]) -1.17% | outcome (HACAT [3]) | outcome (HEK293T) | Potency (MCC-13) | Potency (MCC-26) | Potency (MKL-1) | Potency (MKL-2) | Potency (UISO)

OC[C@H]1O[C@@H](Oc2ccc(O)cc2)[C@H](O)[C@@H](O)[C@H]1O
inactive: max response (CRL-7250) -2.9% | max response (HEK293) 3.31% | outcome (HaCat [1]) | outcome (KB-3-1) | outcome (NIH3T3 [2]) | outcome (HACAT [3]) | Potency (MCC-13) | Potency (MCC-26) | Potency (MKL-1) | Potency (MKL-2) | Potency (NIH3T3 [4]) | Potency (UISO) | Potency (WaGa)

Nc1[nH]nc2nnc(-c3c(-c4ccccc4)nn4ccccc34)cc12
active: Potency (WaGa) 1.05 µM
inactive: outcome (CRL-7250) | max response (HEK293) 2.02% and -4.98% | outcome (HaCat [1]) | outcome (KB-3-1) | outcome (NIH3T3 [2]) | outcome (HACAT [3]) | Potency (MCC-13) | Potency (MCC-26) | Potency (MKL-1) | Potency (NIH3T3 [4]) | Potency (UISO) | Potency (C33A) | Potency (CAOV3) | Potency (CASKI)

CCC[C@@H](NC(=O)[C@@H]1[C@H]2CCC[C@@H]2CN1C(=O)[C@@H](NC(=O)[C@@H](NC(=O)c1cnccn1)C1CCCCC1)C(C)(C)C)C(=O)C(=O)NC1CC1
inactive: outcome (CRL-7250) | max response (HEK293) -0.244% | outcome (HaCat [1]) | outcome (KB-3-1) | outcome (NIH3T3 [2]) | outcome (HACAT [3]) | Potency (MCC-13) | Potency (MCC-26) | Potency (MKL-1) | Potency (MKL-2) | Potency (NIH3T3 [4]) | Potency (UISO) | Potency (WaGa)

O=C(O)CCC=CCC[C@@H]1[C@H](N2CCCCC2)[C@@H](O)C[C@@H]1OCc1ccc(-c2ccccc2)cc1
inactive: outcome (CRL-7250) | max response (HEK293) -1.41% | outcome (HaCat [1]) | outcome (KB-3-1) | max response (NIH3T3 [2]) 3.59% | outcome (HACAT [3]) | Potency (MCC-13) | Potency (MCC-26) | Potency (MKL-1) | Potency (MKL-2) | Potency (UISO) | Potency (WaGa)

C[C@@H](O)[C@H]1C(=O)N2C(C(=O)OCOC(=O)C(C)(C)C)=C(SC3CN(C4=NCCS4)C3)[C@H](C)[C@H]12
inactive: max response (CRL-7250) 0.148% | outcome (HEK293) | outcome (HaCat [1]) | max response (KB-3-1) 8.8% | outcome (NIH3T3 [2]) | outcome (HACAT [3]) | outcome (HEK293T) | Potency (MCC-13) | Potency (MCC-26) | Potency (MKL-1) | Potency (NIH3T3 [4]) | Potency (UISO) | Potency (WaGa)

O=C(O)C1=NC(C(=O)O)CC(C=CN2c3cc(O)c(OC4OC(CO)C(O)C(O)C4O)cc3CC2C(=O)O)=C1 (configuration not stated)
inactive: outcome (CRL-7250) | outcome (HEK293) | outcome (HaCat [1]) | max response (KB-3-1) 2.69% | max response (NIH3T3 [2]) 3.64% | outcome (HACAT [3]) | outcome (HEK293T) | Potency (MCC-13) | Potency (MCC-26) | Potency (MKL-1) | Potency (MKL-2) | Potency (UISO) | Potency (WaGa)
